Experimental findings from PubChem BioAssay (EPA / NIEHS) are described below.

SMILES strings stand for the structures. Results filed as inconclusive are left out. Activity calls are given as the source filed them. The calls were made as follows, unless noted: active = hit-call score of the fitted dose curve at least 0.9, where 1 is the maximum; inconclusive = response in the unintended direction; inactive = score below 0.9.

Assay [1] in a line: ATG_TCF_b_cat_CIS: Attagene CIS-FACTORIAL HepG2 Assay for human T-Cell-Factor with beta-catenin (TCF/b-cat) (AID 2282965; active = hit-call score of the fitted dose curve at least 0.9, where 1 is the maximum; inactive = score below 0.9). The conditions noted are these: HepG2 TCF/beta-catenin cis-reporter transcription, actives raise or lower the signal. Put shortly:
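Endogenous transcription factor activity is captured through cis-promoter reporter constructs transiently introduced into human HepG2 liver cells. Induced reporter mRNA is measured after 24 h and fitted bidirectionally relative to DMSO.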

The nature of assay [2]: ATG_TAL_CIS: Attagene CIS-FACTORIAL HepG2 Assay for human TAL Basal Promoter (AID 2282966; active = hit-call score of the fitted dose curve at least 0.9, where 1 is the maximum; inactive = score below 0.9;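 also: background control endpoint measuring basal TAL promoter reporter mRNA not a specific factor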). The note with it: HepG2 Attagene cis-factorial TAL promoter reporter; actives raise or lower the signal. Put shortly:
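Endogenous transcription-factor activity is sensed in HepG2 cells through transfected cis-promoter reporter constructs. After 24 h dosing, reporter transcripts are quantified by RT-PCR and capillary electrophoresis. Gain or loss of signal is fitted relative to DMSO.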

Assay [3] is described as follows: ATG_TGFb_CIS: Attagene CIS-FACTORIAL HepG2 Assay for human Transforming Growth Factor (TGF) (AID 2282967; active = hit-call score of the fitted dose curve at least 0.9, where 1 is the maximum; inactive = score below 0.9). The conditions noted are these: HepG2 Attagene CIS TGFb reporter, mRNA transcription; actives raise or lower the signal. Put shortly:
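HepG2 cells transiently transfected with cis-promoter-driven multiple reporter units measure endogenous TF activity; reporter mRNA quantified at 24 h by RT-PCR, FAM labeling, HpaI digestion and capillary electrophoresis. Bidirectional fit vs DMSO.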

Assay [4] is described as follows: ATG_VDRE_CIS: Attagene CIS-FACTORIAL HepG2 Assay for human Vitamin D Receptor Element (VDRE) (AID 2282968; active = hit-call score of the fitted dose curve at least 0.9, where 1 is the maximum; inactive = score below 0.9). The conditions noted are these: HepG2 VDRE cis-reporter transcription, actives raise or lower the signal. Put shortly: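 Measures endogenous factor activity through cis-element-driven reporter transcripts in transiently transfected HepG2. Cells are treated 24 h; reporter mRNA is quantified by RT-PCR and capillary electrophoresis; fitting is bidirectional.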

Assay [5] deals with Nuclear receptor subfamily 1 group I member 3 (Homo sapiens) (UniProt Q14994). Briefly: ATG_CAR_TRANS: Attagene TRANS-FACTORIAL HepG2 Assay for human Constitutive Androstane Receptor (CAR) (AID 2282969).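 Also: activators raise reporter mRNA above DMSO so AC50 marks induction.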 The conditions noted are these: HepG2 Attagene TRANS-FACTORIAL CAR reporter. In a few lines: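 Signal is reporter mRNA induction relative to DMSO, measured 24 h after dosing by RT-PCR with fluorescent primer extension and capillary electrophoresis. Human HepG2 liver cells carried transiently transfected chimeric NR-Gal4/GAL4-UAS reporter constructs.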
Sequence of Nuclear receptor subfamily 1 group I member 3 (Homo sapiens) (Q14994 whole entry, looked up, the tested form may be a part): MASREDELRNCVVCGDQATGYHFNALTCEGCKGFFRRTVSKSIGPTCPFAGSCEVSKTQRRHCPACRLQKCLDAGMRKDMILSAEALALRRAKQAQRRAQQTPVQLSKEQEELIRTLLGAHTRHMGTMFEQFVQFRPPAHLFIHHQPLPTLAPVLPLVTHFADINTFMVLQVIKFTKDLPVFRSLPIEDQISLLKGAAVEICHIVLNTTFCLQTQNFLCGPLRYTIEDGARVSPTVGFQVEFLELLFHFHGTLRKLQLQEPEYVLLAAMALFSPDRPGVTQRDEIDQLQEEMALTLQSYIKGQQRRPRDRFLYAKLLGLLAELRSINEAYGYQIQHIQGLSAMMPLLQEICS

Assay [6] addresses Estrogen receptor (Homo sapiens) (UniProt P03372). Briefly: ATG_ERa_TRANS: Attagene TRANS-FACTORIAL HepG2 Assay for human Estrogen Receptor alpha (ERa) (AID 2282970). The conditions noted are these: HepG2 Attagene TRANS ERa GAL4 reporter, mRNA. Put shortly:
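Transfected HepG2 cells carrying GAL4-UAS-driven reporter units were dosed for 24 hours. Total RNA was reverse-transcribed, reporter sequences PCR-amplified, FAM-labelled, HpaI-digested and resolved by capillary electrophoresis. Increases over DMSO control defined activity.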

For assay [7], the target named is X-box-binding protein 1 (Homo sapiens) (UniProt P17861). Briefly: ATG_Xbp1_CIS: Attagene CIS-FACTORIAL HepG2 Assay for human X-box Binding Protein 1 (XBP1) (AID 2282972; active = hit-call score of the fitted dose curve at least 0.9, where 1 is the maximum; inactive = score below 0.9). The conditions noted are these: HepG2 XBP1 cis-element reporter, Attagene multiplex; actives raise or lower the signal. Put shortly:
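Changes in reporter transcript abundance, read by RT-PCR and capillary electrophoresis, reflect endogenous transcription factor activity. Transfected HepG2 cells received compound for 24 hours; DMSO defined baseline for bidirectional analysis.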

Assay [8] can be described thus: ATG_M_19_TRANS: Attagene TRANS-FACTORIAL HepG2 Assay for M19 Transcription Factor (Internal Marker) (AID 2282974). The note with it: HepG2 Attagene TRANS-FACTORIAL M19 internal marker reporter. In a few lines:
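24 h chemical exposure of transiently transfected HepG2 (MRTU library). RNA → oligo(dT) RT → PCR → 6-FAM labelling → HpaI cut → CE fluorescence. Positive-direction fit vs DMSO baseline; background internal-marker readout.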

Assay [9] in a line: ATG_GAL4_TRANS: Attagene TRANS-FACTORIAL HepG2 Assay for GAL4 (Internal Marker) (AID 2282976). The conditions noted are these: HepG2 Attagene TRANS GAL4 internal marker reporter. Put shortly: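 Fluorescence from capillary electrophoresis of labelled RT-PCR products quantifies reporter mRNA induction after 24 h dosing of HepG2 cells carrying transfected GAL4-UAS reporter transcription units. Vehicle DMSO serves as baseline.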

Assay [10] deals with Glucocorticoid receptor (Homo sapiens) (UniProt P04150). Briefly: ATG_GR_TRANS: Attagene TRANS-FACTORIAL HepG2 Assay for human Glucocorticoid Receptor (GR) (AID 2282978).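 Also: activators score as hits since higher reporter transcript over DMSO is fitted.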 The conditions noted are these: HepG2 Attagene TRANS GR reporter, mRNA transcription. Put shortly:
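Transient MRTU transfection of HepG2 (GAL4-UAS reporters, exogenous NR-GAL4 chimeras), 24 h dosing. Readout: reporter transcript via RT-PCR + capillary electrophoresis fluorescence. Positive direction vs DMSO baseline.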

Assay [11] addresses Bile acid receptor (Homo sapiens) (UniProt Q96RI1). Briefly: ATG_FXR_TRANS: Attagene TRANS-FACTORIAL HepG2 Assay for Farnesoid X Receptor (FXR) (AID 2282979).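 Also: hits raise reporter mRNA above DMSO so AC50 marks FXR activation.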 The note with it: HepG2 Attagene TRANS FXR-GAL4 reporter transcription. Put shortly:
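Chimeric FXR-GAL4 activity in transiently transfected human HepG2 liver cells is scored as induction of reporter mRNA after 24 h of dosing. Detection uses RT-PCR with fluorescent labelling and capillary electrophoresis, with DMSO serving as baseline.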

Assay [12] can be described thus: ATG_M_06_TRANS: Attagene TRANS-FACTORIAL HepG2 Assay for M06 Transcription Factor (Internal Marker) (AID 2282983). The note with it: HepG2 Attagene TRANS M06 internal marker reporter. Put shortly: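 Human liver HepG2 cells bearing transiently transfected chimeric NR-GAL4 reporter units were treated with chemicals for 24 h. Total RNA was reverse-transcribed, reporter sequences amplified and labelled, then quantified by capillary electrophoresis. Activity was fitted upward relative to DMSO.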

The nature of assay [13]: ATG_M_32_TRANS: Attagene TRANS-FACTORIAL HepG2 Assay for M32 Transcription Factor (Internal Marker) (AID 2282984).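 Also: transcript level of a background control reporter unit measured by RT-PCR and capillary electrophoresis.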 The conditions noted are these: HepG2 Attagene TRANS M32 internal marker reporter. Put shortly: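 Cell-based TRANS-format assay in HepG2: exogenous chimeric GAL4 reporter units transiently expressed, compounds applied 24 h. Reporter mRNA detected by RT-PCR plus capillary electrophoresis; this readout is an internal background marker.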

The target in assay [14] is Steroid hormone receptor ERR1 (Homo sapiens) (UniProt P11474). Briefly: ATG_ERRa_TRANS: Attagene TRANS-FACTORIAL HepG2 Assay for human Estrogen-Related Receptor alpha (ERRa) (AID 2282971). The conditions noted are these: HepG2 Attagene TRANS reporter, ERRa transactivation. In a few lines:
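HepG2 cells were transiently transfected with multiple GAL4-UAS reporter units, then dosed with compound for 24 h. Total RNA was reverse-transcribed, reporter cDNA PCR-amplified and fluorescently labelled, and fragments resolved by capillary electrophoresis; induction was compared with DMSO.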

Assay [15] deals with Estrogen-related receptor gamma (Homo sapiens) (UniProt P62508). Briefly: ATG_ERRg_TRANS: Attagene TRANS-FACTORIAL HepG2 Assay for human Estrogen-Related Receptor gamma (ERRg) (AID 2282977).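 Also: hits increase reporter signal over DMSO so potencies reflect activators.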 The note with it: HepG2 Attagene TRANS reporter, ERRg transactivation. In a few lines: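 Exogenous NR-Gal4 chimera activity was assessed in HepG2 cells bearing transfected GAL4-UAS reporters. After 24 h dosing, total RNA underwent RT-PCR, fluorescent primer extension and HpaI digestion before capillary electrophoresis, with gain of signal scored against DMSO.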
Sequence of Estrogen-related receptor gamma (Homo sapiens) (P62508 whole entry, looked up, the tested form may be a part): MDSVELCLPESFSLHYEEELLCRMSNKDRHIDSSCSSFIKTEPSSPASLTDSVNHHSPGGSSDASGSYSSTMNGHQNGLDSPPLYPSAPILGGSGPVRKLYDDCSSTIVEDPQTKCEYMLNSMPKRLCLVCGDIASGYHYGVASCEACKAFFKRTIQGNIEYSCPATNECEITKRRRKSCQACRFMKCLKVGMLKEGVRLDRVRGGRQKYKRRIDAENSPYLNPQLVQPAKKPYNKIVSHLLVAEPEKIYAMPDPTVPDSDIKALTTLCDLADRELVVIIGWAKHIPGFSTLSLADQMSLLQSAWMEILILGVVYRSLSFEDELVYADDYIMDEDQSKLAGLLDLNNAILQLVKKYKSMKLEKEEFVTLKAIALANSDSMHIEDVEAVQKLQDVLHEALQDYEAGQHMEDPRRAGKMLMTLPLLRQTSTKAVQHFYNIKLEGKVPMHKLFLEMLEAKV

Assay [16] has as its target Hepatocyte nuclear factor 4-alpha (Homo sapiens) (UniProt P41235). Briefly: ATG_HNF4a_TRANS: Attagene TRANS-FACTORIAL HepG2 Assay for human Hepatocyte Nuclear Factor 4 alpha (HNF4a) (AID 2282982). The conditions noted are these: HepG2 HNF4a transactivation reporter, mRNA readout. In a few lines: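 Multiplexed reporter assay: transfected HepG2, 24 h exposure, total RNA → oligo(dT) RT → PCR → 6-FAM extension → HpaI digest → CE fluorescence. DMSO = negative control.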

Assay [17] addresses Nuclear receptor subfamily 4 group A member 2 (Homo sapiens) (UniProt P43354). Briefly: ATG_NURR1_TRANS: Attagene TRANS-FACTORIAL HepG2 Assay for human Nuclear Receptor Related Protein 1 (NURR1) (AID 2282985). The note with it: HepG2 Attagene TRANS reporter, mRNA readout. In a few lines: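 Measures transcriptional activation by an exogenous NR-Gal4 chimera in transfected HepG2 liver cells. After 24 h, reporter RNA is reverse-transcribed, amplified and resolved by capillary electrophoresis; DMSO defines baseline.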

The target of assay [18] is Androgen receptor (Homo sapiens) (UniProt P10275). Briefly: ATG_AR_TRANS: Attagene TRANS-FACTORIAL HepG2 Assay for human Androgen Receptor (AR) (AID 2282973). The note with it: HepG2 Attagene TRANS-FACTORIAL AR reporter transcription. In a few lines: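 Transfected HepG2, 24 h treatment, chimeric NR-Gal4 driving GAL4-UAS reporters. mRNA induction by RT-PCR/capillary electrophoresis fluorescence; DMSO as negative control and baseline.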
Sequence of Androgen receptor (Homo sapiens) (P10275 whole entry, looked up, the tested form may be a part): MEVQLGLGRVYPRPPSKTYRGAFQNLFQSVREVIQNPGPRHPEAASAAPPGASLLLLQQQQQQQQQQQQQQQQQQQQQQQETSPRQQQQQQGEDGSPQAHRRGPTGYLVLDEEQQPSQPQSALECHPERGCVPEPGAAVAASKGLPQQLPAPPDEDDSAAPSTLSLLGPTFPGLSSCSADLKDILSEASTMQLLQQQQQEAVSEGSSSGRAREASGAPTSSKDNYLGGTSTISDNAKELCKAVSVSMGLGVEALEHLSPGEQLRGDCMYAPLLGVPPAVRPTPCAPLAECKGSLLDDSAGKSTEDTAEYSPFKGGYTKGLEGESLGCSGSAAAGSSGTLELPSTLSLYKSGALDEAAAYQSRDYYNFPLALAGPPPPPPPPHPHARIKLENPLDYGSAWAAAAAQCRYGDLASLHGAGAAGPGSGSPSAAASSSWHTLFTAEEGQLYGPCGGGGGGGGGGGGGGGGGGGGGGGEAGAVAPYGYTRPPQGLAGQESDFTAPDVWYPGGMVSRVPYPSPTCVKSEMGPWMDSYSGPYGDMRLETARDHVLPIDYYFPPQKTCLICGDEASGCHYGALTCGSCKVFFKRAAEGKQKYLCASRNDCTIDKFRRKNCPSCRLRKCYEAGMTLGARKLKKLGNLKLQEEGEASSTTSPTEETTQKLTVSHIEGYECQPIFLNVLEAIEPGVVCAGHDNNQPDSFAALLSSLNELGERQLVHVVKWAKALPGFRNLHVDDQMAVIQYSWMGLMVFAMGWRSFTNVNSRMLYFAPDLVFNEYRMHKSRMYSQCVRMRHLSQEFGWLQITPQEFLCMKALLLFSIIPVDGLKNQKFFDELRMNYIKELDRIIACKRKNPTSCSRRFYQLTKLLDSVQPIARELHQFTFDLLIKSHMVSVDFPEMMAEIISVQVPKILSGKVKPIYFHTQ

Assay [19] deals with Oxysterols receptor LXR-beta (Homo sapiens) (UniProt P55055). Briefly: ATG_LXRb_TRANS: Attagene TRANS-FACTORIAL HepG2 Assay for human Liver X Receptor beta (LXRb) (AID 2282981). The conditions noted are these: HepG2 Attagene TRANS GAL4-LXRb reporter, mRNA. Put shortly: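 After 24 h of chemical treatment, transfected HepG2 cells yield total RNA; reporter cDNA is PCR-amplified, FAM-labelled, HpaI-cut and run on capillary electrophoresis. Signal reflects chimeric LXRb-Gal4 activity on GAL4-UAS reporters.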
Sequence of Oxysterols receptor LXR-beta (Homo sapiens) (P55055 whole entry, looked up, the tested form may be a part): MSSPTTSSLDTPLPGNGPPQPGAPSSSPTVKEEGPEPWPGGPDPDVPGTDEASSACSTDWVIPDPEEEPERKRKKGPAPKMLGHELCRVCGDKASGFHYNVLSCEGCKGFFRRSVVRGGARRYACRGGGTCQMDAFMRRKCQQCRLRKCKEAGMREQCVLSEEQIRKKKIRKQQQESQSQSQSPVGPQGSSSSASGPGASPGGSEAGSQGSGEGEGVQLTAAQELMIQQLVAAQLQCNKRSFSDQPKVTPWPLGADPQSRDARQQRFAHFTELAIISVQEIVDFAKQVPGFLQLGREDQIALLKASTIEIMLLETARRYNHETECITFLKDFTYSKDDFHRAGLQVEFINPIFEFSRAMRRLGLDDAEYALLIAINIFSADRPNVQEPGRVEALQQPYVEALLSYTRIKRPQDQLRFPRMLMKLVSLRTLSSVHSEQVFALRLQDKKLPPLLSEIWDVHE

Sequence of Estrogen receptor (Homo sapiens) (P03372 whole entry, looked up, the tested form may be a part): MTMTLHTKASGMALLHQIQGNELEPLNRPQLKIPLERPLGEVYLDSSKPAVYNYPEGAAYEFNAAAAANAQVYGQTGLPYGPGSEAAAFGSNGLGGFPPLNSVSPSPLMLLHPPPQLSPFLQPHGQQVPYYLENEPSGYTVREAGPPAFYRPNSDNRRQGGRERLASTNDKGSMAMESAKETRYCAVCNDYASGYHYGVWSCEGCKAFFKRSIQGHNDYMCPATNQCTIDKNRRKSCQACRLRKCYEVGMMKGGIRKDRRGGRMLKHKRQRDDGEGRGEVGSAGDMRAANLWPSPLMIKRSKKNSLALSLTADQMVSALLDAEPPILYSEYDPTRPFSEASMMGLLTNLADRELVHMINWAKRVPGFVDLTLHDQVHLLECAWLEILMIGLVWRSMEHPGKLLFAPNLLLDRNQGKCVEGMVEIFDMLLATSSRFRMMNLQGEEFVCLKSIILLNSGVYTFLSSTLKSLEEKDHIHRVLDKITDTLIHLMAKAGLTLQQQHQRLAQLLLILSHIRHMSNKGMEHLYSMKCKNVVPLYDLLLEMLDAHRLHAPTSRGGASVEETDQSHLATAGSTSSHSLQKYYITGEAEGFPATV
Sequence of Steroid hormone receptor ERR1 (Homo sapiens) (P11474 whole entry, looked up, the tested form may be a part): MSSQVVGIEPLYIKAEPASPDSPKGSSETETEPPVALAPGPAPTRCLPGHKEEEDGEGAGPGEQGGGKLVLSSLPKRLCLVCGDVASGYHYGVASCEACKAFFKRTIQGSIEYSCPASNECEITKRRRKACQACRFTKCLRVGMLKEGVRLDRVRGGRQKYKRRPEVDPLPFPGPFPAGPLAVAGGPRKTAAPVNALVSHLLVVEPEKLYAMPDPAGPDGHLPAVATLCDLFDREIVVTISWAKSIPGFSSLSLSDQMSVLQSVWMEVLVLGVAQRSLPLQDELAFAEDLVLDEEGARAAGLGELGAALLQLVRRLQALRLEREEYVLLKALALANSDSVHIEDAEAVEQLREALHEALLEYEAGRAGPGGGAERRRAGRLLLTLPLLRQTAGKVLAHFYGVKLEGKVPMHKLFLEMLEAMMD
Sequence of Glucocorticoid receptor (Homo sapiens) (P04150 whole entry, looked up, the tested form may be a part): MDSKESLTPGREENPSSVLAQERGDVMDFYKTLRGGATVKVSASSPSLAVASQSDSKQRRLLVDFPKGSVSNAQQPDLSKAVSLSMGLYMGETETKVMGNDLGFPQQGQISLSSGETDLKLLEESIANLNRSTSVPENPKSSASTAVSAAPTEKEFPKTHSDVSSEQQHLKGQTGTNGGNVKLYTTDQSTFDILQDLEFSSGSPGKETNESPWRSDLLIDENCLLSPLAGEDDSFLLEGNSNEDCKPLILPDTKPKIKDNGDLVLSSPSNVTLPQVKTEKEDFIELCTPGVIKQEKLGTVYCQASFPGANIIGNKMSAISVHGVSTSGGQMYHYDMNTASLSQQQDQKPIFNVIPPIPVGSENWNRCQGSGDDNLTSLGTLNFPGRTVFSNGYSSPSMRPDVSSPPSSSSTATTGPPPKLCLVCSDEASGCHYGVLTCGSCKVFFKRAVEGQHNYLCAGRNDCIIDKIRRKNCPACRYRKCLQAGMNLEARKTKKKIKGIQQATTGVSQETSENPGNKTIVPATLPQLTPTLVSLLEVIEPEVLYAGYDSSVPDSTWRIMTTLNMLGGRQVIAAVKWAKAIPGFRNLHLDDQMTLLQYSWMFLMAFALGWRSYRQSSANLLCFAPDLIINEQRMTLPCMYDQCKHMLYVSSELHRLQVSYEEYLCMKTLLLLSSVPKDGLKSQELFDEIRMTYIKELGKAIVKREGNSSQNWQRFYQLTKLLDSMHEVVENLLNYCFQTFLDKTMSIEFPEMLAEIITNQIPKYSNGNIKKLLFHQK
Sequence of X-box-binding protein 1 (Homo sapiens) (P17861 whole entry, looked up): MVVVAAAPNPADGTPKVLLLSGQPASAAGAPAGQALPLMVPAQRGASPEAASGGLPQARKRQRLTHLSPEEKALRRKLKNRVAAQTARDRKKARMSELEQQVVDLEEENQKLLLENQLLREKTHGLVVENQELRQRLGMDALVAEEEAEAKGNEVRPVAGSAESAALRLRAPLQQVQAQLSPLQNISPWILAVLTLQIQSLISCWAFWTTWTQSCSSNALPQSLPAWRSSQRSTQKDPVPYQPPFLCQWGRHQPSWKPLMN
Sequence of Bile acid receptor (Homo sapiens) (Q96RI1 whole entry, looked up, the tested form may be a part): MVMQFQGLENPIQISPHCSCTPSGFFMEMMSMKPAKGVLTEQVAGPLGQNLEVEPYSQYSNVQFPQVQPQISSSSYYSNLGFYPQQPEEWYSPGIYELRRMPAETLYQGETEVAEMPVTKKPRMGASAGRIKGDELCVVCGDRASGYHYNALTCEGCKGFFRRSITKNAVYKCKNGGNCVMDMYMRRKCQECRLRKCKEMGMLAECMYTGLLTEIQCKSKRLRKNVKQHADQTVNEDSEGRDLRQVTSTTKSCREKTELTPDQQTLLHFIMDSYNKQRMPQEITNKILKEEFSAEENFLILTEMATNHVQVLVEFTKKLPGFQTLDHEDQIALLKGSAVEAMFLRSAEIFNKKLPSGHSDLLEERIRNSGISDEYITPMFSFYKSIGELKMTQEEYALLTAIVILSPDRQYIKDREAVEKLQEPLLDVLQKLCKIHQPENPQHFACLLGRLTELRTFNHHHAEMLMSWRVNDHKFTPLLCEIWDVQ

Regarding `C/C(=N\NC(=O)Nc1cc(F)cc(F)c1)c1ncccc1C(=O)O`, the compound was called inactive in assay [1], in assay [2], in assay [3], in assay [4], in assay [5] and in assay [6]. The outcome in assay [7], in assay [8], in assay [9], in assay [10], in [11] and in assay [12] was inactive. For the same compound, in [13], the result was inactive.
For orientation: AC50 means the midpoint of the concentration-response curve, whichever way the signal moves. Turning to `CC(C)Nc1ccc(Nc2ccccc2)cc1`, the result in [1], in [2], in assay [3], in assay [5], in [14] and in assay [7] was inactive. Besides, the compound was classed as inactive in [8], in [9], in [15], in assay [10], in assay [11] and in assay [16]. In assay [17], the result was inactive. Further, the AC50 is 3.68 µM (active) in [4] and 8.77 µM (active) in [6].
In the case of `CCCN(CCC)c1c([N+](=O)[O-])cc(C(C)C)cc1[N+](=O)[O-]`, the compound was classed as inactive in [1], in [2], in [3], in assay [4], in assay [5] and in assay [6]. Also, in [7], the compound was called inactive.
As for `CCOP(=S)(S)OCC`, the compound was called inactive in assay [1], in assay [2], in [3], in [4], in assay [5] and in assay [6]. Moreover, the outcome in assay [7], in assay [18], in [9], in assay [11], in [19] and in assay [12] was inactive. In addition, the compound was called inactive in [13] and in assay [17].
As for `CC(O)C(F)(F)C(F)(F)F` (stereo not given), the call in assay [1], in assay [2], in assay [3], in assay [4], in [5] and in assay [6] was inactive. Moreover, the compound was classed as inactive in assay [14], in assay [7], in assay [18], in assay [9], in [15] and in assay [10]. Also, the call in assay [11], in assay [19], in assay [12] and in [13] was inactive.
